SNCA expr inh = reduces expression of the alpha-synuclein gene; HEK-293 SNCA-luciferase knock-in, luminescence, 24 h; Potency, µM (highest dose often 57.2 µM), inactives show top-dose activity change, negative = inhibition, most hits filed as inhibitors; 140,000 tested, 0.17% active; AID 1671194;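 also: potency is read from the fitted curve at half-maximal effect; plate controls were DMSO cells for no effect and cell-free wells for full effect; nearly all actives have a fitted effect of over 45% in size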
SNCA viab count = cell viability loss counter-screen. HEK-293-SNCA-luc viability, GF-AFC fluorescence, 24 h. Potency, µM (series often up to 57.1 µM), inactives show top-dose activity change, negative = cytotoxicity, hits mostly cytotoxic. 150,000 tested, 0.12% active;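 also: potency is read from the fitted curve at half-maximal effect; 0% = DMSO-treated cells and -100% = medium-only wells without cells; nearly all actives have a fitted effect of over 30% in size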
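HEK-293-SNCA-luc cells (1500/well) plated 24 h, then exposed 24 h to a dilution series; GF-AFC added 30 min at 37C, fluorescence 405/540 nm; normalised to medium-only and DMSO wells, Hill fit.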
GPT2 inh = GPT2 alanine aminotransferase inhibition; Recombinant GPT2, coupled pyruvate oxidase/HRP Amplex Red fluorescence; Potency, µM (series often up to 57.7 µM), without a hit: top-dose activity change, negative = inhibition, usual class: inhibitors; 100,000 tested, 0.25% active; Q8TD30; also: potency is read from the fitted curve at half-maximal effect; nearly all actives have a fitted effect of over 60% in size
Target sequence (Q8TD30 whole entry, looked up): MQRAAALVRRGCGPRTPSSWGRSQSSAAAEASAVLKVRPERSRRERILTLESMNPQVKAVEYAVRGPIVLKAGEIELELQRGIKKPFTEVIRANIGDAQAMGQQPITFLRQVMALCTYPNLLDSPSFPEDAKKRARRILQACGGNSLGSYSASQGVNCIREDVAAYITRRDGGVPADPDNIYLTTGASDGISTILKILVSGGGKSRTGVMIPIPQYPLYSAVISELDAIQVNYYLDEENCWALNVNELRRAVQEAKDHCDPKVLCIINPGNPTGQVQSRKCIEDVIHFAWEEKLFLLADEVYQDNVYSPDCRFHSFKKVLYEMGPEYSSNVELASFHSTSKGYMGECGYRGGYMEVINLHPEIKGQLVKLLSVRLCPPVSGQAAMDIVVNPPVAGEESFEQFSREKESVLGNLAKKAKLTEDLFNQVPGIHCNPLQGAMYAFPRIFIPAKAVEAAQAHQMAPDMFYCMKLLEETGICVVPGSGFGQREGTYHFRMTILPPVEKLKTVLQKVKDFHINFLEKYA
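Fluorescence of coupled pyruvate oxidase/HRP/Amplex Red system (50uM Amplex, 30 min, dark) reports pyruvate formed by GPT2. Enzyme reaction: 10ng/uL GPT2, 2mM L-alanine, 250uM a-KG, 30 min room temperature, pH 7.5; 50uM AOA control.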
IP6K1 inh = blocks human inositol hexakisphosphate kinase 1; Q92551; IP6K1 kinase, ADP-Glo luminescence, 2 h; active compounds read low; activity change, % (series mostly up to about 58 µM); 140,000 tested, 0.81% active; AID 1645851; in the data active = activity change below about -25%
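ADP-Glo luminescence measures ADP made by human IP6K1 during a 2 h RT reaction with ATP/IP6 (mix at 1.3 mM/130 uM); top library doses 57.5 and 19.1 uM final.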
An asterisk follows results filed as active; i = inactive; ? = inconclusive; . = no result given; ! = not confirmed by another sample; [ ] = dose if it differs, or a comment. Most compounds without a hit are left out; they make up all but 1.1% or so of the library. Unless noted, calls follow the shape of the dose curve; as a rule, active = well fitted curve in the direction sought with a large enough effect; inconclusive = small, poorly fitted or top-dose-only effect, or another doubt; inactive = no such curve, though single readings can be large; an effect the other way counts as inactive or inconclusive. Unless noted, % is scaled to controls: 0 for no effect and ±100 for the full control effect.

SMILES	SNCA expr inh	SNCA viab count	GPT2 inh	IP6K1 inh
CCCOc1ccc(C(=O)N(Cc2ccc(N(C)C)cc2)CC2CCCO2)cc1 (stereo unspecified)	15%	-9%	.	-10
COc1cccc(CC(=O)N2CCC3(CC2)CC(c2nc(C)no2)N(C)C3)c1 (stereo unspecified)	27%	10%	-8%	11
COc1cc2nc(N3CCC(N4CCCCC4)CC3)nc(NC3CCCCCC3)c2cc1OC	.	24µM*	0%	14
Cc1ccc(-c2ccc(CCC(=O)O)n2-c2ccc(C)c(Cl)c2)cc1	49%	4%	.	-23
Cc1nn2c(c1-c1ccnn1C(C)C)N(Cc1cccc(C#N)c1)CCC2	2.8µM*	?	-6%[88.5 µM]	12
Cc1cccn2c3c(c(=O)nc12)C(c1cccc(F)c1)CC(=O)N3 (stereo unspecified)	37%	23%	.	-1
CC1(C)CC[C@]2(C(=O)O[C@@H]3O[C@H](CO)[C@@H](O)[C@H](O)[C@H]3O)CC[C@]3(C)C(=CCC4[C@@]5(C)C[C@H](O)[C@H](O[C@@H]6OC[C@@H](O)[C@H](O)[C@H]6O)[C@@](C)(CO)C5CC[C@]43C)C2C1 (stereo partly specified)	.	-11%[12.5 µM]	-5%[17.1 µM]	1
CCNc1nc2c(s1)C(c1cccnc1)CC(=O)N2 (stereo unspecified)	22%	-2%	?	-46*
Fc1ccc(-n2cc(CCCCN3CCC4(CC3)OCc3ccccc34)c3ccccc32)cc1	.	19µM*	-3%	21
CNC[C@H](O)c1ccc(O)c(O)c1	-2%	-5%	14µM*!	-14
CC(=O)N1CCN(C(=O)c2nc3sccn3c2-c2cccc(C#N)c2)CC1	1%	2%	-2%	-3
Cc1nn(-c2ccccc2)c2c1C(C(C)C)N(C1CN([S+](C)(=O)[O-])C1)C2=O (stereo unspecified)	.	.	.	12
Cc1nn(-c2ccc(C(C)(C)C)cc2)c(C)c1[C@@H]1C=C[C@@H](NCc2ccco2)C1	26%[87.6 µM]	-28%[87.6 µM]	4%[88.5 µM]	-3
Nc1nc(F)nc2c1ncn2[C@@H]1O[C@H](CO)[C@@H](O)[C@@H]1O	8.6µM*!	?	-3%	10
CC(C)C[C@H](NC(=O)CNC(=O)c1cc(Cl)ccc1Cl)B(O)O	0.54µM*	?	i	.
Cc1cc(C)c(NC(=O)Cn2c(=O)n(Cc3ccccc3)c(=O)c3c(C)c(C(=O)N(C)C)sc32)c(C)c1	-12%	2%	.	23
COc1ccc(OC2CN(C(=O)c3ccccc3F)C2)cc1	88%	5%	-7%	5
COc1ccc(CCc2nc3c(C)c(-c4c(C)noc4C)c(C)cc3n2CCN2CCOCC2)cc1	.	?	-41%	-5
O=[S+]([O-])(Nc1ccccc1)c1ccc2c(c1)OCCN(Cc1cccnc1)C2	-9%[87.6 µM]	-10%[87.6 µM]	-3%[88.5 µM]	-8
CC[C@H]1CN2CCc3cc(OC)c(OC)cc3[C@H]2C[C@@H]1C[C@@H]1NCCc2cc(OC)c(OC)cc21	0.61µM*	?	4%	.
COc1ccc(C(=O)N2CCc3ccc(C(=O)NCc4ccccn4)cc32)cc1	-16%	?	-19%	5
CCc1ccc2occ(CC(=O)Nc3c(C(=O)c4ccc(C)cc4)oc4ccccc34)c2c1	15%	2%	.	-9
O=C(/C=C/c1ccccc1)OC[C@H]1O[C@@H](OC(=O)c2cc(O)c(O)c(O)c2)[C@H](O)[C@@H](O)[C@@H]1O	.	-19%[23.9 µM]	?	-47*
COc1ccc(C(=O)N2CCc3ccc(C(=O)Nc4ccc5c(c4)OCCO5)cc32)cc1	?	?	2%	-7
CN1C[C@H](NCc2ccc(C(F)(F)F)cc2)CCC[C@@H](C(=O)NC2CC2)CC1=O	7%[87.6 µM]	3%[87.6 µM]	i	-6
SMILES	SNCA expr inh	SNCA viab count	GPT2 inh	IP6K1 inh
Cc1noc(C)c1-c1cc(-c2ccccc2F)cn2cncc12	14%[87.6 µM]	1%[87.6 µM]	-14%[88.5 µM]	-8
CCOC(=O)c1c(C)n(-c2ccccc2)c2ccc(OC(=O)c3ccccc3NC(=O)C(C)(C)C)cc12	13µM*	?	.	-17
CC(C)(C)Nc1nc2cc(Cl)c(Cl)cc2nc1S(C)(=O)=O	.	15µM*	i	-22
Cc1cccc(-n2nnnc2S(C)(=O)=O)c1	?	22µM*	.	3
CC(C)C[C@H](NC(=O)[C@H](CCc1ccccc1)NC(=O)CN1CCOCC1)C(=O)N[C@@H](Cc1ccccc1)C(=O)N[C@@H](CC(C)C)C(=O)[C@@]1(C)CO1	0.12µM*!	?	i	-1
COc1cc(O)ccc1-c1nc2ccc(Br)cn2c1Nc1ccccc1C	?	14µM*	.	-11
CC(C)n1nc(-c2cc3cc(O)ccc3[nH]2)c2c(N)ncnc21	-55%[25.6 µM]	?	8.9µM*	-3
CS[C@H]1SC[C@@H]2C(=O)N(C)[C@H](C(C)C)C(=O)OC[C@H](NC(=O)c3cnc4ccccc4n3)C(=O)N[C@H](C)C(=O)N(C)[C@@H]1C(=O)N(C)[C@H](C(C)C)C(=O)OC[C@H](NC(=O)c1cnc3ccccc3n1)C(=O)N[C@H](C)C(=O)N2C	0.0061µM*	0.019µM*	-22%	.
O=C(c1ncn[nH]1)N1C[C@@H](COCC2CC2)[C@H](c2ccccn2)C1	0.79µM*	-24%	i	2
Cn1c(=O)n([C@@H]2CCN(C(=O)CCc3nc4ccccc4s3)C2)c2ncccc21	47%	-2%	-6%	-15
CN1CCN(C(=O)c2ccc3nnc(C4CCCC4)n3c2)CC1	-5%[87.6 µM]	-6%[87.6 µM]	i	2
O=C(c1ccc(F)cc1)N1CC[C@H]2COC(=O)N2c2cc(F)ccc2C1	-26%[87.6 µM]	-6%[87.6 µM]	-7%[88.5 µM]	-3
Cc1cc(C)c(Nc2ncnc3c2cnn3C)c(C)c1	-3%	4%	.	-1
C=C1C(=O)O[C@@H]2/C=C(\C)C(=O)/C=C/[C@](C)(O)C[C@@H](OC(=O)C(C)C)[C@@H]12	.	9.3µM*	1%[27.3 µM]	-1
COc1ccc(N(Cc2ccccc2)C(=O)c2nc(S(C)(=O)=O)ncc2Cl)cc1	?	6.3µM*	.	-26*
Nc1nc2c(ncn2COC(CO)CO)c(=O)[nH]1	0.086µM*!	-18%	-22%	12
CC(C)=CC[C@@H](O)C1=CC(=O)c2c(O)ccc(O)c2C1=O	-2%	-17%	12µM*	.
C=C[C@H]1[C@H](O[C@@H]2O[C@H](CO)[C@@H](O)[C@H](O)[C@H]2O)OC=C(C(=O)OC)[C@H]1C[C@@H]1c2cc(O)c(O)cc2CCN1C(C)=O	.	18%[23.9 µM]	3.2µM*	-13
CC1=C(C(=O)NC23CC4CC(CC(C4)C2)C3)C(c2cccnc2)NC(=O)N1 (stereo unspecified)	13%	1%	-1%	-6
COc1cc(C)c(Sc2cnc(NC(=O)c3ccc(CNC(C)C(C)C)cc3)s2)cc1C(=O)N1CCN(C(C)=O)CC1 (stereo unspecified)	?	27µM*!	0%	-13
CCN(CC)S(=O)(=O)c1ccc(-c2csc(=Nc3cccc(C(F)(F)F)c3)n2Cc2ccc3c(c2)OCO3)cc1	-1%	7%	.	-4
